Where “and” joins values, the source holds several entries; their conditions need not be identical. Equal entries are not always repeated. Inconclusive results are not listed. Where a structure was tested more than once in an assay, its records may differ in their call. Calls of active or inactive are those of the source. Rule for the calls, unless noted: active = hit-call score of the fitted dose curve at least 0.9, where 1 is the maximum; inconclusive = response in the unintended direction; inactive = score below 0.9.
Tests used:
[1] = target: human Thyroid Receptor Alpha (TRa), THRA (gene 7067) (UniProt P10827); assay: NVS_NR_hTRa_Antagonist: NovaScreen (NVS) Nuclear Receptor Binding Assay for human Thyroid Receptor Alpha Antagonism (TRa) (AID 2283362);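 note: activity is loss of signal relative to DMSO baseline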
Sequence of human Thyroid Receptor Alpha (TRa), THRA (gene 7067) (P10827 whole entry, looked up): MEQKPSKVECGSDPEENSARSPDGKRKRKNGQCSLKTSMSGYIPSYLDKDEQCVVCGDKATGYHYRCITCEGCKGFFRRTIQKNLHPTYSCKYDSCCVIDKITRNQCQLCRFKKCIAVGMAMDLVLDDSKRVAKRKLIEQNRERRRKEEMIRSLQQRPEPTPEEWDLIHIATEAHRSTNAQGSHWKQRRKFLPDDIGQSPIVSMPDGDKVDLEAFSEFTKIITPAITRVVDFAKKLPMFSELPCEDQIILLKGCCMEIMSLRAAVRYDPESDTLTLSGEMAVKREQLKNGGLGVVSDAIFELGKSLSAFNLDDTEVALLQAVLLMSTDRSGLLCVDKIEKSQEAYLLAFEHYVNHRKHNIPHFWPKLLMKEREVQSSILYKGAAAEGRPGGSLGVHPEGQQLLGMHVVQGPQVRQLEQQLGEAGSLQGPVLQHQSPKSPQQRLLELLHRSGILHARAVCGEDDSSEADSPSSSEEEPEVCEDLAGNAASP
Procedure, shortened: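 AlphaLISA chemiluminescent immunoassay readout, taken 1 h post-dosing in a cell-free system with extracted protein. Activity was scored as signal loss against DMSO negative control, from duplicate single-concentration (25 uM) testing followed by concentration-response follow-up.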

[2] = target: human Dopamine Transporter (DAT), SLC6A3 (gene 6531) (UniProt Q01959); assay: NVS_TR_hDAT: NovaScreen (NVS) Transporter Assay for human Dopamine Transporter (DAT) (AID 2283374);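 note: activity means loss of bound radioligand signal relative to DMSO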
Sequence of human Dopamine Transporter (DAT), SLC6A3 (gene 6531) (Q01959 whole entry, looked up): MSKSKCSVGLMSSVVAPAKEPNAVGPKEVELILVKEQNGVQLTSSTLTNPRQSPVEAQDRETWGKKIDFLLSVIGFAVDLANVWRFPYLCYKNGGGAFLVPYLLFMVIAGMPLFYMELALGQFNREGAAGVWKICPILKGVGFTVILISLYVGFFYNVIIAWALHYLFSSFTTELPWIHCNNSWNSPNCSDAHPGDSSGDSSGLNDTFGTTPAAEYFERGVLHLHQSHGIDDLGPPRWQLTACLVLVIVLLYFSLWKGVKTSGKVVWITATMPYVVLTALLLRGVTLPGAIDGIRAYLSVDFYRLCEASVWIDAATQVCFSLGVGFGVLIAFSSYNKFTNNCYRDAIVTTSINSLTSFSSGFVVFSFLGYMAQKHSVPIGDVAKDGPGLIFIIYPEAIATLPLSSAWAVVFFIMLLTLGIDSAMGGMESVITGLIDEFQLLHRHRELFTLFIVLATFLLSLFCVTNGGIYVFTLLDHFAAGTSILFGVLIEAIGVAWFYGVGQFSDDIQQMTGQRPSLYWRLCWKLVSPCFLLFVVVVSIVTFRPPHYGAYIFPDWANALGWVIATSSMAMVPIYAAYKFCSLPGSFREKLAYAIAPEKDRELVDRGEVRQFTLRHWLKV
Procedure, shortened: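 Duplicate single-point screening at 25 uM preceded concentration-series follow-up of actives. Binding was measured by competitive displacement of a radioligand from DAT protein, filter-counted by scintillation 1 h after dosing. Decrease relative to DMSO taken as activity.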

[3] = target: human Norepinephrine Transporter (NET), SLC6A2 (gene 6530) (UniProt P23975); assay: NVS_TR_hNET: NovaScreen (NVS) Transporter Assay for human Norepinephrine Transporter (NET) (AID 2283377);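 note: cell-free membrane protein extracted from CHO cells expressing human NET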;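 for AC50: displacement of radioligand from human NET seen as loss of scintillation signal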
Procedure, shortened: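 Single-concentration duplicate screen at 25 uM, then concentration-response for actives; displacement of specific radioligand from human NET in CHO membrane extracts, filter-based scintillation detection at 1 h relative to DMSO.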

[4] = target: mouse Estrogen Receptor alpha (Era), Esr1 (gene 13982) (UniProt P19785); assay: NVS_NR_mERa: NovaScreen (NVS) Nuclear Receptor Binding Assay for mouse Estrogen Receptor alpha (Era) (AID 2283378);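 note: hit means loss of bound radioligand signal relative to DMSO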
Procedure, shortened: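 Filter scintillation counts of bound radioligand, measured 18 h post-dose, gave the readout; decreased signal relative to DMSO controls indicated displacement from mouse Era. Primary screen ran in duplicate at 25 uM; active chemicals were retested across concentrations.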

[5] = target: Estrogen receptor beta (Homo sapiens) (UniProt Q92731); assay: OT_ER_ERbERb_1440: Odyssey Thera (OT) 24-hour HEK293T Protein-Complementation Assay for Estrogen Receptor-beta/-beta Homodimer (AID 2283380);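 note: fluorescence gain from ER beta LBD homodimer complementation read by laser scanning cytometry; scored as signal increase over DMSO baseline for both agonists and antagonists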
Sequence of Estrogen receptor beta (Homo sapiens) (Q92731 whole entry, looked up, the tested form may be a part): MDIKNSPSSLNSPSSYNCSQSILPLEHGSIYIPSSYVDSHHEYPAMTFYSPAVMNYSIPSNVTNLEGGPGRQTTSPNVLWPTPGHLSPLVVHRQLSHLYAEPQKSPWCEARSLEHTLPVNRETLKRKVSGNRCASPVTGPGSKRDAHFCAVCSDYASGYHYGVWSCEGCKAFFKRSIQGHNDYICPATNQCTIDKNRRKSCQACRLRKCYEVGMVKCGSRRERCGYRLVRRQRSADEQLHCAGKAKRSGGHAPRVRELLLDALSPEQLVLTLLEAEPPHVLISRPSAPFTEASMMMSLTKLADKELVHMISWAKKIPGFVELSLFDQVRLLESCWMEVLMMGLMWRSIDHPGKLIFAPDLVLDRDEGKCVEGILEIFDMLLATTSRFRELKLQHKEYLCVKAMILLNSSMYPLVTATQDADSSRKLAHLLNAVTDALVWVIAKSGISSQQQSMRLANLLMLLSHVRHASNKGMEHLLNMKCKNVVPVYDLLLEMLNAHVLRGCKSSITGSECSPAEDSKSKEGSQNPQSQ
Procedure, shortened: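 Fluorescence increase, nuclear for agonists or whole-cell for antagonists, relative to DMSO vehicle, quantified by laser scanning cytometer after fixation and Draq5 staining. Readout from 24 h treatment of HEK293T cells carrying complementation-paired ER beta LBD (aa 310-547).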

[6] = target: Estrogen receptor (Homo sapiens) (UniProt P03372); assay: OT_ERa_GFPERaERE_0120: Odyssey Thera (OT) 2-hour HeLa Transcription Induction Assay for Estrogen Receptor (AID 2283382)
Procedure, shortened: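 Fluorescence microscopy read-out: inducible fluorescent protein reporter in HeLa cells, imaged 2 h post-dose. Signal increase over DMSO negative control fitted as single primary endpoint via high content image analysis.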

[7] = target: rat Serotonin Transporter (SERT), Slc6a4 (gene 25553) (UniProt P31652); assay: NVS_TR_rSERT: NovaScreen (NVS) Transporter Assay for rat Serotonin Transporter (SERT) (AID 2283375)
Sequence of rat Serotonin Transporter (SERT), Slc6a4 (gene 25553) (P31652 whole entry, looked up): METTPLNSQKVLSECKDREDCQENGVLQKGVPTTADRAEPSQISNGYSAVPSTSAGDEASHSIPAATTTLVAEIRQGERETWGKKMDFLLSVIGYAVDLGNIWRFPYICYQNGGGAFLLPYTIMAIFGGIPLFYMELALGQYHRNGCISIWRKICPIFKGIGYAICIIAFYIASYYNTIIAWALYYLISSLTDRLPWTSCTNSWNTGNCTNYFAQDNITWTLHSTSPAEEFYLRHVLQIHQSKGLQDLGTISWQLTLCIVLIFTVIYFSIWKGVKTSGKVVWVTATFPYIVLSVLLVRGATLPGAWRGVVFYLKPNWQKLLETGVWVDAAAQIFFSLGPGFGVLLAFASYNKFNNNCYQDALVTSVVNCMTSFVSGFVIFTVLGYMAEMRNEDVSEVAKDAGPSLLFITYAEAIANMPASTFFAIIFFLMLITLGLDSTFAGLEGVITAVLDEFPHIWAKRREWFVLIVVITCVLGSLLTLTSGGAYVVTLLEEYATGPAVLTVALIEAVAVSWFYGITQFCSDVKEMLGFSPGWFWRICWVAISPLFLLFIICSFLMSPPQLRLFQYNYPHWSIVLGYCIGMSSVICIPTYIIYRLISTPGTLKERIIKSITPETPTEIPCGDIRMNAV
Procedure, shortened: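 Radioligand displacement, filter scintillation readout; rat forebrain membrane prep, 1 h post-dose. Single-conc 25 uM duplicate screen, then concentration-response on actives. Loss of signal vs DMSO baseline.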

[8] = target: guinea pig Sigma Receptor, Non-selective Binding, SIGMAR1 (gene 100135589) (UniProt Q60492); assay: NVS_OR_gSIGMA_NonSelective: NovaScreen (NVS) Nuclear Receptor Binding Assay for guinea pig Sigma Receptor, Non-selective Binding (AID 2283367)
Procedure, shortened: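 Guinea pig brain membrane sigma sites were labelled with a radioligand, and bound radioactivity was counted after filtration 1 h post-dose. Compounds were screened at 25 uM in duplicate, then retested as concentration series when active.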

[9] = target: Glucocorticoid receptor (Homo sapiens) (UniProt P04150); assay: NVS_NR_hGR: NovaScreen (NVS) Nuclear Receptor Binding Assay for human Glucocorticoid Receptor (GR) (AID 2283363);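 for AC50: activity is loss of specific radioligand binding signal relative to DMSO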
Sequence of Glucocorticoid receptor (Homo sapiens) (P04150 whole entry, looked up): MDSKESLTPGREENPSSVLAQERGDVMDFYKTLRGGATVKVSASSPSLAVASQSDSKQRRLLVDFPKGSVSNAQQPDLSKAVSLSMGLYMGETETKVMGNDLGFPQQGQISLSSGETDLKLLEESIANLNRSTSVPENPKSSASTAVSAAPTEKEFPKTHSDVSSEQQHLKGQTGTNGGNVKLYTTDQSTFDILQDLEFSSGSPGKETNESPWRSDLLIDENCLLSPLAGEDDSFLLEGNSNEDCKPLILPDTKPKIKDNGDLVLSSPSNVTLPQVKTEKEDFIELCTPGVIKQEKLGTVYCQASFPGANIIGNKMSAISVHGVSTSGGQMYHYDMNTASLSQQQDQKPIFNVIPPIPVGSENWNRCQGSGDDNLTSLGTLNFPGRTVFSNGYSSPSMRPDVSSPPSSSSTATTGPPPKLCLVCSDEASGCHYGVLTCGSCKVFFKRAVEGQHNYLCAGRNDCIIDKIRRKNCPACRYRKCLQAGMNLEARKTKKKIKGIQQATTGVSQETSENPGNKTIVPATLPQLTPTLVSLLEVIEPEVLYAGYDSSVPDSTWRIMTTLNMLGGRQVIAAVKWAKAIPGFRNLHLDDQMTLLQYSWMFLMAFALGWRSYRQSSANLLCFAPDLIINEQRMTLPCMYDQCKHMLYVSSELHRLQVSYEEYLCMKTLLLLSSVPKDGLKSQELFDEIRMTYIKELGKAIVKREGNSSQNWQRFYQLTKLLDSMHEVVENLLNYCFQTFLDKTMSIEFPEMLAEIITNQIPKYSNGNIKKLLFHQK
Procedure, shortened: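 Compounds first tested in duplicate at 25 uM, actives followed up in concentration series. Binding to extracted GR protein measured as competitive radioligand displacement, filter scintillation read 16 h post-dosing, normalised to DMSO.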

[10] = target: rat Androgen Receptor (AR), Ar (gene 24208) (UniProt P15207); assay: NVS_NR_rAR: NovaScreen (NVS) Nuclear Receptor Binding Assay for rat Androgen Receptor (AR) (AID 2283366)
Procedure, shortened: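 Actives from a duplicate single-concentration (25 uM) primary run went on to concentration series. Displacement of radioligand was counted by filtration and scintillation, 18 h post-dose, using prostate extracts from testosterone-pretreated rats, with DMSO as baseline.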

[11] = tested on: guinea pig Dopamine Transporter (DAT), gene 100714898; assay: NVS_TR_gDAT: NovaScreen (NVS) Transporter Assay for guinea pig Dopamine Transporter (DAT) (AID 2283369);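 note: active compounds lower bound radioligand signal relative to DMSO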
Procedure, shortened: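 Cell-free striatal membrane prep (guinea pig), 2 h exposure, filtration + scintillation readout of radioligand binding. Single-point 25 uM duplicate; actives rerun singleton, top conc 50 uM.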

[12] = target: Norway rat Vesicular Monoamine Transporter (VMAT2), neurotransmitter transporter, Slc18a2 (gene 25549) (UniProt Q01827); assay: NVS_TR_rVMAT2: NovaScreen (NVS) Transporter Assay for Norway rat Vesicular Monoamine Transporter (VMAT2), neurotransmitter transporter (AID 2283376);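 note: actives lower the bound radioligand signal below the DMSO level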
Sequence of Norway rat Vesicular Monoamine Transporter (VMAT2), neurotransmitter transporter, Slc18a2 (gene 25549) (Q01827 whole entry, looked up): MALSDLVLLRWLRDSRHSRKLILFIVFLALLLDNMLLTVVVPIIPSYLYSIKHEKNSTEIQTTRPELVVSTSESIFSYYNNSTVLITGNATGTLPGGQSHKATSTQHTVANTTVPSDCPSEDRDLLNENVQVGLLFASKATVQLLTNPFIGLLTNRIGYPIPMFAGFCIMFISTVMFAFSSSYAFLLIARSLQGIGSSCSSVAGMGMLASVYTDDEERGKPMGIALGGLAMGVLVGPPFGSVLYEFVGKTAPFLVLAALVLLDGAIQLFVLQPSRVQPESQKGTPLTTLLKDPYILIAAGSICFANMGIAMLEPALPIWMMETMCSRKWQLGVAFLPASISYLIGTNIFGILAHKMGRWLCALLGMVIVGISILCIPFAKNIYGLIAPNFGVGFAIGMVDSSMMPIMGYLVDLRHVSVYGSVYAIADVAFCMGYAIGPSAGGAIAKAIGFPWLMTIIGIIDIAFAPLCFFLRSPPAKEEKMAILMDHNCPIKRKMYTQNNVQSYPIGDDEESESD
Procedure, shortened: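 Using rat forebrain membranes, specific radioligand binding to VMAT2 was measured by filtration and scintillation counting after 1 hour. Chemicals screened at 25 uM in duplicate, actives retested in concentration series, DMSO baseline.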

[13] = target: Agonist Androgen Response Element (ARE), AR (gene 367) (UniProt P10275); assay: OT_AR_ARELUC_AG_1440: Odyssey Thera (OT) 24-hour CHO-K1 Luciferase Assay for Agonist Androgen Response Element (ARE) (AID 2283379)
Sequence of Agonist Androgen Response Element (ARE), AR (gene 367) (P10275 whole entry, looked up): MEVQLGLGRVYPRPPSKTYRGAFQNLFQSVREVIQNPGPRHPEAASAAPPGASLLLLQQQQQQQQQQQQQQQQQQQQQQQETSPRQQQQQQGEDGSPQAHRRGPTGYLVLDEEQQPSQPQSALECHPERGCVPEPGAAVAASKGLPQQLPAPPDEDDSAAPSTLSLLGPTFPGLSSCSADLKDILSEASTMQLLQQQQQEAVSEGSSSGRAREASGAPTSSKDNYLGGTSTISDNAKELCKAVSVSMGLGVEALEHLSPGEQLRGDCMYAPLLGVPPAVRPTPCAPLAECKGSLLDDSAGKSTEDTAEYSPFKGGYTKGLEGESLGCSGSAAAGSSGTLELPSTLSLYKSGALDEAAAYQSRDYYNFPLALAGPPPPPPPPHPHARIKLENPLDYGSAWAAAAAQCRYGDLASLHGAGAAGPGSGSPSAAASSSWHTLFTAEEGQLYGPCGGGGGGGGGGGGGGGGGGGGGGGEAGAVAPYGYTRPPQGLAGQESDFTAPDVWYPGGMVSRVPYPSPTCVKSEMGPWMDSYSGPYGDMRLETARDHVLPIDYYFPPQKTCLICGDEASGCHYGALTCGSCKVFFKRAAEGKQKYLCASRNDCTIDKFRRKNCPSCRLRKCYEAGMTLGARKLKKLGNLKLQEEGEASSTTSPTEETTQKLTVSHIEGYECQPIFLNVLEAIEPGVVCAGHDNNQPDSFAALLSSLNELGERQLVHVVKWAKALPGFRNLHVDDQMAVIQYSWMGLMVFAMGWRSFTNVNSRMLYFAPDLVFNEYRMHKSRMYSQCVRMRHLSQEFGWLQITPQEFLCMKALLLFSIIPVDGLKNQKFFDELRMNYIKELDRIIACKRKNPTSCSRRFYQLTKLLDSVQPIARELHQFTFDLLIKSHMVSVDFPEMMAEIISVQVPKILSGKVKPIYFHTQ
Procedure, shortened: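 Readout: luciferase bioluminescence from CHO-K1 ARE-luc cells, measured 24 h post-dosing; agonism = increased mean luminescence vs DMSO controls, fitted in positive direction.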

[14] = target: Bile acid receptor (Homo sapiens) (UniProt Q96RI1); assay: OT_FXR_FXRSRC1_0480: Odyssey Thera (OT) 8-hour HEK293T Protein-Complementation Assay for Farnesoid X receptor/SRC-1 Co-activator (AID 2283383)
Sequence of Bile acid receptor (Homo sapiens) (Q96RI1 whole entry, looked up, the tested form may be a part): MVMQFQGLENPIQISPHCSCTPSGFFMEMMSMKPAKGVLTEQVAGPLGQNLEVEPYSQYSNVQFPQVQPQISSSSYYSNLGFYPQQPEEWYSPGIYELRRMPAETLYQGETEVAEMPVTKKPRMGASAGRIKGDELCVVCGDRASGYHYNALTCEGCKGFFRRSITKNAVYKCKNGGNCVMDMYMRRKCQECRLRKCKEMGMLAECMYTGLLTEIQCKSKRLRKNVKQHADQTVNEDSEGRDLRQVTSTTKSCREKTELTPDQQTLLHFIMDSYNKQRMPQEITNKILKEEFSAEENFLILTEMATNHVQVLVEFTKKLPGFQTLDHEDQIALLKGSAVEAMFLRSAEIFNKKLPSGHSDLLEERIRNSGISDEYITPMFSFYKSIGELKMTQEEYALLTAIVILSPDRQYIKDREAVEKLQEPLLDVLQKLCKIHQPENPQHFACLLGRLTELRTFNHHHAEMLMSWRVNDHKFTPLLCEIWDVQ
Procedure, shortened: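 Fluorescence intensity read-out, 8 h post-dose, HEK293T protein-fragment complementation; FXR bait and SRC-1 prey each linked to reporter fragments. Activity scored as signal increase over DMSO negative control.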

[15] = target: Bile acid receptor (Homo sapiens) (UniProt Q96RI1); assay: OT_FXR_FXRSRC1_1440: Odyssey Thera (OT) 24-hour HEK293T Protein-Complementation Assay for Farnesoid X receptor/SRC-1 Co-activator (AID 2283384)
Procedure, shortened: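 Fluorescence readout, 24 h post-dose, HEK293T; FXR and SRC-1 fused to complementary reporter fragments, association reconstitutes signal. Positive-direction fit vs DMSO baseline.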

[16] = target: Estrogen receptor (Homo sapiens) (UniProt P03372); assay: OT_ERa_GFPERaERE_0480: Odyssey Thera (OT) 8-hour HeLa Transcription Induction Assay for Estrogen Receptor (AID 2283381; active = hit-call score of the fitted dose curve at least 0.9, where 1 is the maximum; inactive = score below 0.9)
Procedure, shortened: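 GFP-ERE reporter, HeLa, 8 h exposure. Readout: fluorescence microscopy, high-content image analysis. Fit direction positive vs DMSO negative control.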

[17] = target: human Adenosine Transporter (Adot), SLC29A1 (gene 2030) (UniProt Q99808); assay: NVS_TR_hAdoT: NovaScreen (NVS) Transporter Assay for human Adenosine Transporter (Adot) (AID 2283368)
Procedure, shortened: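 Binding displacement on U937 extracted protein, read 1 h post-dose by filtration and scintillation counting. Primary duplicate test at 25 uM, then singleton concentration series with 50 uM top; DMSO baseline.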

[18] = target: human Serotonin Transporter (SERT), SLC6A4 (gene 6532) (UniProt P31645); assay: NVS_TR_hSERT: NovaScreen (NVS) Transporter Assay for human Serotonin Transporter (SERT) (AID 2283372)
Procedure, shortened: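 Human platelet membrane preparation; displacement of radioligand from serotonin transporter measured after 1 h by filtration and scintillation counting. Single 25 uM duplicate screen, then concentration series for actives, with DMSO as negative baseline.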

[19] = tested on: rat Norepinephrine Transporter (NET), gene 83511; assay: NVS_TR_rNET: NovaScreen (NVS) Transporter Assay for rat Norepinephrine Transporter (NET) (AID 2283373)
Procedure, shortened: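 Competitive radioligand displacement at the rat NET using forebrain membrane preparations, 1 h incubation, filter-based scintillation readout. Primary testing in duplicate at a single 25 uM concentration; confirmed actives retested across concentrations.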

[20] = target: Retinoic acid receptor alpha (Homo sapiens) (UniProt P10276); assay: NVS_NR_hRARa_Agonist: NovaScreen (NVS) Nuclear Receptor Binding Assay for human Retinoic Acid Alpha Receptor Agonism (RAR) (AID 2283361)
Procedure, shortened: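 Agonist-mode TR-FRET binding format using extracted protein, measured at 2 h post-dosing. Initial duplicate single-point screen at 25 uM preceded concentration series for actives; activity was normalized to DMSO baseline.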

Measured: AC50

CC(C)(c1ccccc1)c1ccc(O)c(C(C)(C)c2ccccc2)c1
inactive: [1] | [2] | [3] | [4] | [5] | [6]

O=[N+]([O-])c1ccc2c3c(cccc13)CC2
active: [7] 18.2 µM

CCOC(=O)/C=C(C)/C=C/C[C@@H](C)CCCC(C)C
active: [8] 11 µM

O=Cc1cccc(Oc2ccccc2)c1
active: [2] 5.52 µM

CC(C)(C)CC(C)(C)c1ccc(O)cc1
active: [9] 4.67 µM and 15.9 µM and 7.33 µM | [2] 15.1 µM | [3] 11.7 µM | [5] 1.04 µM and 593 nM and 1.02 µM | [14] 11.2 µM
inactive: [10] | [11] | [12] | [13]

O=[N+]([O-])c1ccc(O)c([N+](=O)[O-])c1
inactive: [10] | [13] | [5] | [6]

Cn1sc(Cl)cc1=O
active: [3] 1.59 µM
inactive: [9] | [2] | [5] | [6] | [14] | [15]

CC(C)(c1ccc(OCC2CO2)cc1)c1ccc(OCC2CO2)cc1 (centres undefined)
inactive: [9] | [13] | [5] | [16] | [6]

CCN1CCC2(CC1)COc1cc3c(cc12)N(C(=O)c1ccc(-c2ccc(-c4nnc(C)o4)cc2C)cc1)CC3
active: [8] 3.01 µM | [17] 1.11 µM | [11] 7.47 µM | [2] 6.34 µM | [7] 7.6 µM | [3] 10.1 µM | [4] 0.174 µM
inactive: [10] | [18] | [19] | [13] | [5] | [6]

CC12CC1(C)C(=O)N(c1cc(Cl)cc(Cl)c1)C2=O (centres undefined)
inactive: [10] | [13] | [5]

N#CCCO
inactive: [10]

CCN(CC)C(=O)Cl
inactive: [10]

COc1cc(-c2ccc(N)c(OC)c2)ccc1N
active: [17] 14.2 µM | [3] 10.3 µM and 7.7 µM
inactive: [20] | [19]

Nc1ccc(Cl)cc1C(=O)c1ccccc1
active: [11] 6.19 µM | [2] 1.73 µM | [3] 12 µM

COP(=S)(OC)Oc1ccc(Sc2ccc(OP(=S)(OC)OC)cc2)cc1
active: [10] 16.1 µM | [3] 1.39 µM | [5] 33.8 µM
inactive: [10] | [13] | [6]

CC(C)(OO)c1ccccc1
inactive: [9] | [3] | [6]

C(=NC1CCCCC1)=NC1CCCCC1
active: [8] 30.8 µM

Clc1ccc(COC(Cn2ccnc2)c2ccc(Cl)cc2Cl)cc1 (centres undefined)
inactive: [1] | [4] | [5] | [6]
active: [9] 2.3 µM | [10] 6.9 µM | [16] 63.8 µM

CC(=O)[O][Hg][c]1ccccc1
inactive: [13] | [5]
active: [17] 11.8 µM | [2] 12.4 µM | [3] 0.212 µM | [6] 12 µM | [15] 0.2 µM

Oc1ccc(-c2ccccc2)cc1
active: [11] 11.9 µM | [2] 10.7 µM | [4] 17.7 µM | [5] 11.8 µM | [14] 33.3 µM | [15] 33.3 µM

COP(=S)(OC)Oc1ccc(S(=O)(=O)N(C)C)cc1
inactive: [12]

CC(C)C1CCC(Cc2ccc(Cl)cc2)C1(O)Cn1cncn1 (centres undefined)
active: [9] 5.7 µM | [6] 90.2 µM | [15] 11.2 µM
inactive: [5]

CC(=[OH+])/C=C(/C)[O-].CC(=[OH+])/C=C(/C)[O-].CC(=[OH+])/C=C(/C)[O-].[Fe]
inactive: [12]

Clc1ccc(C2(Cn3cncn3)CC(Br)CO2)c(Cl)c1 (centres undefined)
inactive: [1] | [5] | [16] | [6] | [14] | [15]
active: [9] 6.23 µM

C[C@]12CCC(=O)C[C@@H]1CC[C@@H]1[C@@H]2CC[C@]2(C)[C@@H](O)CC[C@@H]12
active: [8] 5.71 µM | [5] 6.06 µM and 8.11 µM and 7.61 µM
inactive: [5]

CCC(=O)C(CC(C)N(C)C)(c1ccccc1)c1ccccc1 (centres undefined)
active: [8] 2.1 µM | [19] 11.3 µM | [7] 0.0639 µM | [3] 5.61 µM
inactive: [13] | [5] | [6] | [14] | [15]

ClC1(Cl)C2(Cl)C3(Cl)C4(Cl)C(Cl)(Cl)C5(Cl)C3(Cl)C1(Cl)C5(Cl)C24Cl (centres undefined)
inactive: [20] | [13] | [6] | [14] | [15]

NNC(=S)NN
active: [1] 25.4 µM | [4] 0.0993 µM
inactive: [5] | [16] | [6]

CCOP(=S)(OCC)SCSP(=S)(OCC)OCC
inactive: [3] | [16]
active: [2] 25 µM | [5] 17.5 µM | [6] 10.9 µM

Reference: PubChem BioAssay (EPA / NIEHS)
